Experimental data as given in publication PMC4336329 (PLoS ONE, 2015).
Among all 310,000 compounds or so, about 14,000 (4.5%) showed an effect of 50% or more. The effect is printed as a negative number. Only a selection was taken, and strong results are over-represented in it overall.

molecular target: human ether-à-go-go-related gene (hERG) potassium channel (human, UniProt Q12809); assay: primary screen, population patch clamp on CHO cells stably expressing hERG; higher = less effect of the substance
Sequence (Q12809 whole entry, looked up): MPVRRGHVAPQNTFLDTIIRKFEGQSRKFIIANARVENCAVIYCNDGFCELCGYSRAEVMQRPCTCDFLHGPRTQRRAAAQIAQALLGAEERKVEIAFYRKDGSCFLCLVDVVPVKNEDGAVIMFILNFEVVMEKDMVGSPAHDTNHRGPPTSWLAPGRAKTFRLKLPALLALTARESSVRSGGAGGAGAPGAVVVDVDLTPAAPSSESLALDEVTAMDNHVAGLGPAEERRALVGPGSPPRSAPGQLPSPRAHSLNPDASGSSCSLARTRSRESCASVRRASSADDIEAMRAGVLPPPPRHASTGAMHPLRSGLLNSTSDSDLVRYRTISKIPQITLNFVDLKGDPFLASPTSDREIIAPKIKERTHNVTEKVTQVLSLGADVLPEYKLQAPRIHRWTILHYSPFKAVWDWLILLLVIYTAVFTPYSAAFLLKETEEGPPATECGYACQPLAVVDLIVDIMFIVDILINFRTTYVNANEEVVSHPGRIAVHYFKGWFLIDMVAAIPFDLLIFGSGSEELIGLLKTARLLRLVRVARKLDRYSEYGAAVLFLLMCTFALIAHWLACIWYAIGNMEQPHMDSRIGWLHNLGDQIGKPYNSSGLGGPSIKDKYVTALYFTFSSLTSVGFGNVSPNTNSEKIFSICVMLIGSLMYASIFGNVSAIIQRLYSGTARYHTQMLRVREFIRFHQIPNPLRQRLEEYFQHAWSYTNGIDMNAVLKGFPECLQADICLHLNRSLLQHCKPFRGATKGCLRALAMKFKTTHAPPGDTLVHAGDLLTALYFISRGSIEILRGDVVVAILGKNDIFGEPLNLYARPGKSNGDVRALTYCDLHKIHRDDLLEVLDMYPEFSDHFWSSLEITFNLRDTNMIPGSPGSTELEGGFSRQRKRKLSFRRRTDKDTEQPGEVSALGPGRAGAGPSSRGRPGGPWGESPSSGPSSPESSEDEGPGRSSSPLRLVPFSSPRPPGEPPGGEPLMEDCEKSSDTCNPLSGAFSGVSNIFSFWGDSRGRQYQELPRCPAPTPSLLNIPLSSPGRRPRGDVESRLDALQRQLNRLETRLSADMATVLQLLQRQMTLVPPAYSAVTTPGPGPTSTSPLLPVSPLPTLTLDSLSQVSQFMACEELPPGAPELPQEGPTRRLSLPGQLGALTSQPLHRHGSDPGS
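Further: peak tail current of the secondary pulse compared with the same well before compound.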

Row | Compound | hERG current change (%, negative = inhibition) at 10uM
1 | N#CC1(NC(=O)CSc2nnc(-c3ccccc3F)o2)CCCCC1 | -13.1%
2 | Cc1cccc(NC(=O)CC2(CC(=O)O)CCCC2)c1 | 24.6%
3 | O=C(C1CC(=O)N(c2ccc(Cl)cc2)C1)N1CCCCCC1 (stereo not shown) | -8.92%
4 | CN(c1ccccc1)S(=O)(=O)c1cccc(NC(=O)c2ccc(=O)[nH]c2)c1 | -11.7%
5 | CCOC(=O)N1CCC(N2C(=O)c3ccccc3C2Nc2cc(C)cc(C)c2)CC1 (stereo not shown) | -21.8%
6 | COC(=O)CC1(CC(=O)OC)C(=O)NC(=O)NC1=O | 7.37%
7 | CC(/C=N/NC(=O)c1c(Br)cnn1C)=C\c1ccccc1 | -13%
8 | CN(C)C(=S)Nc1ccc([N+](=O)[O-])cc1 | -0.053%
9 | CCOC(=O)c1c(NCc2ccc3c(c2)OCO3)c2ccccc2[nH]c1=O | -10.8%
10 | Cc1c(N=Cc2nc3ccccc3[nH]2)c(=O)n(-c2ccccc2)n1C | 5.52%
11 | Cl.N=c1n(CCO)c2ccccc2n1Cc1ccccc1 | -25.1%
12 | O=C(NCc1ccco1)c1cnc2ccccn2c1=O | -3.03%
13 | O=C(c1cc(-c2ccccc2)nc2ccccc12)N1N=C(C(F)F)CC1(O)C(F)F (stereo not shown) | -13.2%
14 | CCC(C)NCCCCOc1cc(C)cc(C(C)C)c1 (stereo not shown) | -54.9%
15 | COc1ccc(S(=O)(=O)N(C)CC(=O)NCc2cccnc2)cc1 | -31.8%
16 | COc1cc(C(=O)NCCNc2nc3ccc(C)cc3cc2C#N)cc(OC)c1OC | -4.74%
17 | Cc1c(C(=O)NCCCN2CCOCC2)sc2nc(-c3ccccc3)cn12 | -48.5%
18 | COc1ccc(CNS(=O)(=O)c2ccc(S(=O)(=O)NC3CC3)cc2)cc1 | 17.9%
19 | O=P(CCN1CCCCC1)(c1ccccc1)c1ccccc1 | -5.98%
20 | CCC(=O)Nc1ccccc1C(=O)OCC(=O)c1ccccc1 | -28.1%
21 | O=C(CCn1c(=O)[nH]c2ccccc2c1=O)NCCCN1CCN(c2cccc(Cl)c2)CC1 | -65.4%
22 | COc1ccc(CCC(=O)OC(C)C(=O)c2ccc(C)cc2)cc1 (stereo not shown) | 0.769%
23 | CN(C)S(=O)(=O)c1ccc(C(=O)Nc2ccc3c(c2)CCC3)cc1 | -52%
24 | Cc1nn(-c2cc(Cl)ccc2Cl)c(C)c1C(=O)O | 13.2%
25 | COc1ccc(C)cc1S(=O)(=O)NCCc1ccccc1 | -28.3%
26 | COc1cccc(-c2nn3c(-c4cc(C)[nH]n4)nnc3s2)c1 | -57.5%
27 | COc1ccc(NC(=O)c2ccc(-n3cncn3)c([N+](=O)[O-])c2)cc1OC | -2.52%
28 | O=c1c2cc(NC(=S)N3CCCC3)ccc2nc2n1CCCCC2 | -28%

Row | Compound | hERG current change (%, negative = inhibition) at 10uM
29 | COCCN(C(=O)/C=C/c1ccccc1)c1nnc(-c2cccnc2)s1 | -9.61%
30 | O=C(c1nn(Cc2ccccc2)c(=O)c2ccccc12)N1CCN(c2ccccn2)CC1 | -66.3%
31 | O=C(Cn1c(=O)n(-c2cccc(Cl)c2)c(=O)n1CC(=O)N1CCCCC1)N1CCCCC1 | 4.64%
32 | O=C(c1ccccc1)c1cn[nH]c1-c1ccccc1O | 5.65%
33 | CC(C)(C)NC(=O)NC(=O)CN1CCN(Cc2ccccc2)CC1 | -1.77%
34 | CCOC(=O)C1=C(C)NC(=O)C(C(N)=O)C1c1ccccc1 (stereo not shown) | 5.2%
35 | COc1ccc(S(=O)(=O)N2CCN(c3ccc4nnc(-c5ccccc5)n4n3)CC2)cc1 | -66.4%
36 | Cc1nc2ncccn2c1-c1csc(Nc2cccc(C(=O)O)c2)n1 | 5.55%
37 | C=CCN1C(=O)/C(=C2/Sc3ccccc3N2C)SC1=Nc1c(C)n[nH]c1C | -3.99%
38 | O=C(Nc1cnn(Cc2ccc(Cl)cc2)c1)c1ccc([N+](=O)[O-])cc1 | -31.4%
39 | O=C(c1ccccc1Br)N1N=C(c2ccccc2)CC1c1ccccc1F (stereo not shown) | 15.7%
40 | O=C(c1ccc(OC2CCN(C/C=C/c3ccc(F)cc3)CC2)cc1)N1CCCCC1 | -64.9%
41 | O=C(c1noc2c1CCCC2)N1CCN(c2ccccc2)CC1 | -17.6%
42 | C=CCN1CC2(c3ccccc3)CN(CC=C)CC(c3ccccc3)(C1)C2=O | -19.3%
43 | Cc1ccc(NC(=O)CN(C)Cc2ccc(Cl)cc2)cc1 | -8.48%
44 | COc1ccc(CN2CCC(C(=O)c3ccc(Cl)cc3)CC2)cc1 | -78.7%
45 | Fc1ccc(-c2cc(C(F)(F)F)nc(N3CCCCC3)n2)cc1 | 19.5%
46 | O=C(NCc1ccccc1)C1CCN(S(=O)(=O)c2cc([N+](=O)[O-])ccc2Cl)CC1 | -7.61%
47 | CCOC(=O)C1CCN(c2nc3c(C)cccn3c(=O)c2/C=C(\C#N)S(=O)(=O)c2ccccc2)CC1 | -18.1%
48 | CN(Cc1cn[nH]c1-c1ccc(-c2ccccc2)cc1)CC1CCOCC1 | -46.2%
49 | CC1=C(C)C(OCCBr)N(c2cc(O)c(Cl)cc2F)C1=O (stereo not shown) | 4.66%
50 | COC(=O)c1ccc(NC(=O)C2CCN(C(=O)c3cc(OC)c(OC)c(OC)c3)CC2)cc1 | 6.73%
51 | CCOC(=O)c1[nH]c(C)c(C(=O)OCC(=O)N(Cc2ccccc2)C(C)C)c1C | -15.8%
52 | Cc1cc(C)cc(NC(=S)N2CCN(c3ncccn3)CC2)c1 | 13%
53 | O=C(c1cc(COc2ccc(F)c(F)c2)on1)N1CCN(C2CCCCC2)C(=O)C1 | -56.2%
54 | CCCCNC(=O)Nc1nnc(SCC(=O)OCC)s1 | -91.2%
55 | CCC1=Nc2ccc(Br)cc2C(c2ccccc2)N1CC(=O)OC (stereo not shown) | -59.1%
